SENP7 inh: blocks the human protease SENP7; Q9BQF6; recombinant SENP7, Z-RLRGG-aminoluciferin luminescence, 40 min; inhibition, % at 5 µM; hit rate 1.5% among 330,000; AID 434973;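 active = inhibition above about 50% at the single test dose, limit read from the data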
AHR activator: activates the human aryl hydrocarbon receptor. activation, % at 5 µM. AHR-responsive luciferase reporter cells, luminescence. P35869. hit rate 2.5% among 320,000; in the data active = activation above about 47%
SENP8 block-1: inhibitors of human SENP8 protease; Q96LD8; purified SENP8, Z-RLRGG-aminoluciferin cleavage, luminescence; inhibition, % at 10 µM; hit rate 1.2% among 330,000; in the data active = inhibition above about 50%
SENP6 inh: inhibitors of human SENP6 protease; Recombinant SENP6 catalytic domain, aminoluciferin luminescence; Q9GZR1; hit rate 1.8% among 330,000; inhibition, % at 10 µM;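 active = inhibition above about 50% at the single tested dose, limit read from the data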
Target sequence (Q9GZR1 628-1112 limits assumed): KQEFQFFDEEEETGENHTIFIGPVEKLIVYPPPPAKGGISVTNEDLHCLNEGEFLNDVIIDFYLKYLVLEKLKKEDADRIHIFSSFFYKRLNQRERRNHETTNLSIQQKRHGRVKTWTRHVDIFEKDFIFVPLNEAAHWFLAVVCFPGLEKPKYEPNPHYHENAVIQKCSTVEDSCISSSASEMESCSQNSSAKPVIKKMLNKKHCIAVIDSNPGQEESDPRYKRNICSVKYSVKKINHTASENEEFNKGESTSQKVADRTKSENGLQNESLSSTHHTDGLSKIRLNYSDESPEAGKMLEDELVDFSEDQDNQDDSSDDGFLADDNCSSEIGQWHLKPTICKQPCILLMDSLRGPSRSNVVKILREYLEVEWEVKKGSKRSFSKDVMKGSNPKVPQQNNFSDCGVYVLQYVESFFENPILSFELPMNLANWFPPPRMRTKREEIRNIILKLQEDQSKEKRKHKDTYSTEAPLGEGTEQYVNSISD
EBI2 antag: antagonists of human EBI2 receptor; P32249; EBI2 beta-arrestin recruitment, luminescence, 7a,25-OHC stimulated; inhibition, % at 5 µM; hit rate 0.81% among 360,000; AID 651636; in the data active = inhibition above about 38%;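 note: enzyme fragment complementation signal reports receptor beta-arrestin coupling in cells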
SENP8 block-2: inhibitors of human SENP8 protease; Q96LD8; recombinant SENP8, Nedd8 substrate fluorescence; hit rate 0.64% among 360,000; inhibition, % at 20 µM; in the data active = inhibition mostly above about 40%, no sharp cut-off; inactive = mostly below about 27%
Hits are given with their value; - = inactive; . = no result given. Sampled rows, rich in hits. Any-hit rate of the full collection: about 5%.

SMILES	SENP7 inh	AHR activator	SENP8 block-1	SENP6 inh	EBI2 antag	SENP8 block-2
CCSc1nnc2c(n1)[nH]c1c(C)cccc12	-	53	-	-	-	-
CCOc1ccccc1NC(=O)C(OC(=O)C1CC1)c1ccccc1 (stereo unspecified)	-	-	-	-	-	-
Cc1ccc(NC(=O)c2nnn(-c3ccc4c(c3)OCCO4)c2N)cc1	-	-	-	-	-	-
C=CCc1c(C)nc(C)nc1N/N=C/c1ccc([N+](=O)[O-])cc1	-	78	-	-	-	-
CC1CCCN(c2nc(NCc3ccco3)nc(N)c2[N+](=O)[O-])C1 (stereo unspecified)	-	-	-	-	-	-
CC(NC(=O)C1c2ccccc2Oc2ccccc21)C1CCCO1 (stereo unspecified)	-	-	-	-	-	-
COc1cc(C(C)=O)ccc1Oc1ncccn1	-	-	-	-	-	-
FC(F)(F)C1=Nc2cccc3cccc(c23)N1	-	.	-	-	-	62
C/C(=N\Nc1nc2ccccc2[nH]1)c1ccc(Cl)s1	-	73	-	-	-	-
Cc1cccc2c1Sc1ccc(Cl)cc1CC2N1CCNCC1 (stereo unspecified)	-	-	-	-	.	.
COc1ccc(C)cc1NS(=O)(=O)c1ccc(NC(=O)CN(c2cc([N+](=O)[O-])ccc2C)S(C)(=O)=O)cc1	-	48	-	-	-	-
COc1cc(NC(=O)c2cc3cccc(OC)c3o2)cc(C(=O)Nc2cccc(C(F)(F)F)c2)c1	-	73.2	-	-	-	-
COc1ccc2c(c1OC)C(=O)N(c1ccccn1)C2	-	52.1	-	-	-	-
COc1cc2ccccc2cc1C(=O)NC1CCCC1	-	77.4	-	-	-	-
CCS(=O)(=O)c1ncc(Cl)c(C(=O)Nc2ccc(C)cc2)n1	-	-	-	-	53	-
O=C(Oc1ccccc1/C=C\C(=O)c1cc2ccccc2o1)c1ccccc1	-	68	-	-	48	-
Cc1cnc(-c2nc3ccccc3n2C(C)C(=O)Nc2c(C)cccc2C)cn1 (stereo unspecified)	.	.	.	.	-	-
Cn1c(C(C#N)C(=O)c2ccco2)nc2ccccc21 (stereo unspecified)	-	77	-	-	-	-
COc1cccc2oc(-c3ccco3)cc(=O)c12	-	-	-	-	-	-
CCOc1ccc(NC(=O)COc2ccc3c(c2)CCC3)cc1OC	-	-	-	-	-	-
O=C(CSc1nnc(SCc2ccc(Cl)cc2)s1)N/N=C/c1ccc(C(=O)O)cc1	-	-	65	85	-	-
N#C/C(=N/Nc1ccc(S(=O)(=O)N2CCOCC2)cc1)C(N)=O	-	-	-	-	-	-
CCOc1ccccc1NC(=O)C1=C(C)NC(=S)NC1c1cccs1 (stereo unspecified)	.	-	.	.	-	-
N#C/C(=C/c1ccc(N2CCCCCC2)o1)c1ccc(Cl)cc1	-	-	-	-	42	-
COc1cc(/C=N/NC(=O)CSc2ccccn2)ccc1OC(C)C	-	-	-	-	-	-
SMILES	SENP7 inh	AHR activator	SENP8 block-1	SENP6 inh	EBI2 antag	SENP8 block-2
CCOC(=O)/C(=C/c1ccc(OC(F)F)cc1)C1=Nn2c(nnc2-c2ccc(Cl)cc2)SC1	.	.	.	.	48	-
N#CCCN(C(=O)COC(=O)CCc1nc2ccccc2c(=O)[nH]1)c1ccccc1F	-	-	-	-	-	-
CC(CCc1ccccc1)NC(=O)c1ccc2nc(N3CCOCC3)sc2c1 (stereo unspecified)	-	-	-	-	-	-
N/C(=N\OC(=O)c1cccc(Cl)c1)c1cccnc1	-	75	-	-	-	-
O=C(Nc1nc2cc3c(cc2s1)OCO3)C1CC1	-	57	-	-	-	-
CCNC(=S)Nc1ccc(NC(=O)c2ccccc2O)cc1	-	-	-	-	-	-
CC1Nc2ncnc(N3CCN(c4ccccn4)CC3)c2N(Cc2ccccc2)C1=O (stereo unspecified)	-	-	-	-	45	-
Cc1cc(Cl)c(S(=O)(=O)NC2CCCC2)cc1OCC(=O)NC1CCCCC1	-	-	-	-	44.5	-
CCN(CC)c1ccc(NC(=O)Nc2ccc(C(C)=O)cc2)cc1	-	-	-	-	-	-
Cc1cc(NS(=O)(=O)c2ccc(Nc3nc(-c4sc(NC(=O)c5ccccc5)nc4C)cs3)cc2)no1	65.1	-	-	72.0	.	.
Oc1[nH]c2ccccc2c1C=Nc1ccccc1	62	-	-	67	-	-
CCCN1C(=O)/C(=C/c2ccc(C)o2)SC1=Nc1ccc(OC)cc1	-	-	-	-	-	-
O=C(NN1CCCCC1)NN1CCCCC1	.	.	.	.	-	-
O=C(Nc1nc2c(F)cc(F)cc2s1)C1CC1	-	55	-	-	-	-
COc1ccc(NC(=S)NC(NC(=O)CCl)C(Cl)(Cl)Cl)c([N+](=O)[O-])c1 (stereo unspecified)	-	-	-	-	-	51.9
CC(C)c1ccc(C2=C(O)c3ccccc3C(=O)C2=O)cc1	-	54	-	-	-	-
CCCCn1c(N)c(N(CC(C)C)C(=O)c2ccc([N+](=O)[O-])o2)c(=O)[nH]c1=O	-	-	-	-	-	-
CCCC(=O)Nc1nn(C)c2nc3c(C)cccc3cc12	-	-	-	-	-	-
O=C(N/N=C/c1cn(-c2ccccc2)nc1-c1cc2ccccc2o1)c1cccnc1	-	51.4	-	-	-	-
CCCC(=O)Nc1cccc(Oc2nc(C)cc(C)c2C#N)c1	-	58	-	-	-	-
COc1ccc(NC(=O)C2CC(=O)N(CCc3ccc(F)cc3)C2)c(OC)c1 (stereo unspecified)	-	-	-	-	-	-
O=c1oc2ccc3ccccc3c2cc1-c1nc2ccccc2o1	-	-	-	-	-	-
O=C(CNC(=O)c1ccco1)NCC(c1ccco1)N1CCCCC1 (stereo unspecified)	-	-	-	-	-	-
Cc1cc(C)c(C#N)c(Oc2ccc(O)cc2)n1	-	-	-	-	-	-
COc1ccc(OC[C@@H](O)CNC(=O)c2cccc3c2C(=O)c2ccc(Cl)cc2S3(=O)=O)cc1	-	-	-	-	-	-
Cc1cc(NCCCN2CCOCC2)n2c(nc3ccccc32)c1C#N	-	73	-	-	-	-
CCOC(=O)N1CCN(C2=C(NS(=O)(=O)c3ccc(Br)cc3)C(=O)c3ccccc3C2=O)CC1	.	.	.	.	-	54
Cc1[nH]c(C)c(S(=O)(=O)NCc2ccco2)c1C(=O)N1CCCCC1	-	-	-	-	-	-
O=C(Nc1ccc(Cl)cn1)c1cccc2c(Br)cccc12	-	74.1	-	-	-	-
O=C1Cc2cc(S(=O)(=O)NCc3ccc(F)cc3)ccc2N1	-	-	-	-	-	-
